# Source: PubChem BioAssay (NCATS)
# Inconclusive results are not listed. Values without a mark were called inactive. Active and inactive are the calls of the source. Calls follow the shape of the dose curve; as a rule, active = well fitted cell-killing curve with a large enough effect; inconclusive = small, poorly fitted or top-dose-only effect, or effect the other way; inactive = flat fitted curve, though single readings scatter.
# Test system: SKOV3
# Assay: Primary qHTS to identify gynecologic anti-cancer compounds using libraries of approved drugs and bioactive compounds (AID 1345084); also: nearly all actives have a fitted effect of over 55% in size
# Conditions: Gynecologic cancer cell panel viability, ATPlite luminescence, 48 h; series mostly up to 57.5 µM; activity change, negative = cytotoxicity: at the top concentration
# In short: (§1)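 Cells, 1,000 per well, were allowed to settle for 16 h at 37 C before compound addition. Five concentrations were tested for 48 h, and viability was read by ATPlite luminescence after 15 min at room temperature.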
# % is scaled to controls: 0 for no effect and ±100 for the full control effect; potency is read from the fitted curve at half-maximal effect.
Compound,Potency,"activity change, negative = cytotoxicity"
CN[C@H]1CC[C@@H](c2ccc(Cl)c(Cl)c2)c2ccccc21,28.2 µM (active),
Cc1sc2c(c1C)C(c1ccc(Cl)cc1)=N[C@@H](CC(=O)Nc1ccc(OCCOCCOCCOCCNc3cccc4c3C(=O)N(C3CCC(=O)NC3=O)C4=O)cc1)c1nnc(C)n1-2 (some centres undefined),2.82 µM (active),
CCn1nc(C2CCN(C(=O)CCO)CC2)nc1-c1cnc(N)c(-c2nnc(C(C)(C)C)o2)n1,1.78 µM (active),
Oc1cccc(-c2c3nc(c(-c4cccc(O)c4)c4ccc([nH]4)c(-c4cccc(O)c4)c4nc(c(-c5cccc(O)c5)c5ccc2[nH]5)CC4)C=C3)c1,,-20.4%
Cc1[nH]c(/C=C2\C(=O)Nc3ccc(F)cc32)c(C)c1C(=O)NCCN1CCCC1,15.8 µM (active),
C=C1C(=O)O[C@@H]2C[C@@]3(C)C[C@@H](O)C[C@H](C)C3=C[C@H]12,,-1.14%
CCNC(=O)C#Cc1ccc2c(C(=Nc3ccc(CN(C)C)cc3)c3ccccc3)c(O)[nH]c2c1,1.41 µM (active),
COc1cc2c(cc1OC(C)C)[C@H](c1ccc(Cl)cc1)N(c1ccc(N(C)CC3CCC(N4CCN(C)C(=O)C4)CC3)cc1)C(=O)C2 (some centres undefined),,-19.1%

# Test system: Tov-21-G
# Assay: as above
# Conditions: Gynecologic cancer cell panel viability, ATPlite luminescence, 48 h; series mostly up to 57.5 µM; activity change, negative = cytotoxicity: at the top concentration
# In short: as §1
Compound,"activity change, negative = cytotoxicity",Potency
N#CC(CCCN1CCC(O)(c2ccc(Cl)cc2)CC1)(c1ccccc1)c1ccccc1,-16.8%,
C=C1C(=O)O[C@@H]2[C@H]1CC(=O)[C@H](C)[C@@](O)(C(=O)/C=C/C)[C@H]2OC(=O)C(C)CC (some centres undefined),,12.6 µM (active)
Cc1ccc(O)cc1Nc1ccnc(Nc2cccc(C(N)=O)c2)n1,,10 µM (active)
CC1CCCC(O)CC(=O)c2c(O)cc(O)cc2CC(=O)O1 (centres undefined),-29.6% [at 38.5 µM],
CCN(Cc1cc(Nc2nc(C)cn3c(-c4cn[nH]c4)cnc23)sn1)C(C)(C)CO,,0.355 µM (active)
Fc1ccc(-n2cc(CCCCN3CCC4(CC3)OCc3ccccc34)c3ccccc32)cc1,-20.1%,
C=C(C)C(=O)O[C@H]1C[C@@](C)(O)C2(O)CCC(C)(/C=C3/OC(=O)C(COC)=C31)O2 (some centres undefined),,10 µM (active)
COC1CC/C=C(\C)C(=O)Nc2cc(O)cc(c2)CC(C)CC(OC)C(O)C(C)/C=C(\C)C1OC(N)=O (centres undefined),,3.98 µM (active)
Cc1cc2occ(CN(C)CCN(C)Cc3cn(-c4cccc(C(F)(F)F)c4)c4ccccc34)c(=O)c2cc1C,,28.2 µM (active)
CNc1nc(NCc2ccc(NS(C)(=O)=O)cc2Cl)cc(-c2ccccn2)n1,3.24%,
N#Cc1ccc(COc2ccc(-c3cccc4nc(NC(=O)C5CC5)nn34)cc2)cn1,-25%,
C/C1=C\[C@@H](C)C[C@@H](C)[C@@H](Cc2cnco2)OC(=O)/C(C)=C/[C@@H](C)C[C@@H](C)[C@@H](Cc2cnco2)OC1=O,-29.7% [at 25.3 µM],
C=C1C(=O)OC2/C=C(/C)C3=CC(=O)C(C)(CC(OC(=O)/C(C)=C/COC(C)=O)C12)O3 (centres undefined),,11.2 µM (active)
CCOC(=O)N1CCC(CN(Cc2ccc(Cl)cc2)Cc2ccc([N+](=O)[O-])s2)C1 (centres undefined),8.74%,
Cc1nc2ccc(-n3ncc(C(=O)c4cc5ccccc5[nH]4)c3N)cc2[nH]1,,28.2 µM (active)
COc1ccc(-c2ccc3c(N4CCOCC4C)nc(N4CCOCC4C)nc3n2)cc1CO (centres undefined),,0.251 µM (active)

Compound,"activity change, negative = cytotoxicity",Potency
COc1cc(O)c2c(c1)/C=C/C[C@H](O)[C@H](O)C(=O)/C=C\C[C@H](C)OC2=O,,17.8 µM (active)
CCc1cc(C(N)=O)ccc1-n1nc(C(C)C)c2c(-n3cnc(-c4cnn(C)c4)c3)ccnc21,,3.55 µM (active)
Nc1ncnc2c1c(-c1ccc(Oc3ccccc3)cc1)nn2[C@@H]1CCCNC1,-25.6%,
CCn1c(-c2nonc2N)nc2c(C#CCO)ncc(OCCCN)c21,-15.2%,
CC[C@@H](C)Nc1cc(C(=O)NC2CC3CC[C@@H](C2)N3c2ccc(C(=O)C3CC3)cn2)c(C)cc1C(N)=O (some centres undefined),,0.398 µM (active)
O=C(Nc1cccc2cccnc12)c1ccc(N2C(=O)[C@@H]3C4C=CC(C4)[C@@H]3C2=O)cc1,,31.6 µM (active)
C=C[C@@]1(C)C=C2C(=O)C(O)=C3[C@](C)(C(=O)O)CC[C@@H]4C[C@]34[C@]2(O)C(=O)C1,,11.2 µM (active)
CCCc1cc(C)[nH]c(=O)c1CNC(=O)c1cc(-c2ccnc(N3CCN(C)CC3)c2)cc2c1cnn2C(C)C,,31.6 µM (active)
COc1cc(-n2cnc3cc(-c4ccc(Cl)cc4)sc3c2=O)ccc1OCCN1CCCC1,-10.2%,
NC(=O)CCCSc1nc(N)nc(-c2c(Cl)cc3c4c(cccc24)COC3)n1,,1 µM (active)
CCN1CCN(Cc2ccc(NC(=O)c3ccc(C)c(Oc4ccnc5[nH]ccc45)c3)cc2C(F)(F)F)CC1,,12.6 µM (active)
Cc1cc(C)c2c(c1)C(N(Cc1cc(C(F)(F)F)cc(C(F)(F)F)c1)c1nnn(C)n1)CCCN2CC1CCC(C(=O)O)CC1 (centres undefined),-21.3%,
C=CC(=O)N1CCC[C@@H](n2nc(-c3cccc(C(=O)Nc4ccc(C(C)C)c(C)c4)c3)c3c(N)ncnc32)C1,,14.1 µM (active)
C=C1C(=O)O[C@H]2/C=C(/C)[C@@H](OC(C)=O)C/C=C(\C)C[C@@H](OC(=O)/C(=C/C)COC(=O)/C(=C/C)CO)[C@@H]12,,8.91 µM (active)
CCC(C)CC(=O)OC1C(=O)C(CO)=CC(O)C1C(C)C (centres undefined),,25.1 µM (active)
